ADAM17 inh: ADAM17 inhibitors, primary screen, biochemical, QFRET; Disintegrin and metalloproteinase domain-containing protein 17 (Homo sapiens), P78536; recombinant ADAM17, EDANS/DABCYL FRET peptide cleavage; inhibition, % at 6.95 µM; 370,000 tested, 0.83% active;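 active means inhibition above the mean of compounds lying between control limits plus 3 SD, set per campaign, cut at about 8.5% in these data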;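 further: 0% = DMSO-only wells as the low control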
Target sequence (P78536 215-824 limits assumed): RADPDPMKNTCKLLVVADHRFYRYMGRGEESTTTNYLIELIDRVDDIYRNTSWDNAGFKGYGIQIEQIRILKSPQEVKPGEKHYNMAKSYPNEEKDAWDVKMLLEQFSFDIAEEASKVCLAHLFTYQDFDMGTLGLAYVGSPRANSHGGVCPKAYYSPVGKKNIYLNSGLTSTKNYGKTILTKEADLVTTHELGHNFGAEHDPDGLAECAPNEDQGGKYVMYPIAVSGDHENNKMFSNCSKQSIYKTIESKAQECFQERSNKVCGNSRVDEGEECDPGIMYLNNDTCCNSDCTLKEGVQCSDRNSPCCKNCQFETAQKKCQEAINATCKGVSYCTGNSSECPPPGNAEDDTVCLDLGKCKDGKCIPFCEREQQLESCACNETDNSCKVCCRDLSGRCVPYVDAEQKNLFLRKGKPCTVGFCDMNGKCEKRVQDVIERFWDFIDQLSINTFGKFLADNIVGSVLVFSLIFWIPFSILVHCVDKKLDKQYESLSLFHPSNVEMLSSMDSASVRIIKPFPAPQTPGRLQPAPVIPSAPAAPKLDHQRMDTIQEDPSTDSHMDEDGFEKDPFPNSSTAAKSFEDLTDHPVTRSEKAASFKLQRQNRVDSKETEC
proKLK7 act: proKLK7 zymogen activators, primary screen, biochemical, fluorescence intensity; purified proKLK7, EDANS-DABCYL substrate fluorescence; 100% is mature enzyme control, 0% vehicle; Kallikrein-7 (Homo sapiens), P49862; activation, % at 7 µM; 370,000 tested, 0.9% active; AID 652039, 2013;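 active means activation above the mean of all tested compounds plus 3 SD, computed per campaign excluding outliers beyond control limits, cut at about 13% in these data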
ADAM10 inh: human ADAM10 inhibitors, primary screen, biochemical, QFRET, HTS | Disintegrin and metalloproteinase domain-containing protein 10 (Homo sapiens), O14672 | recombinant ADAM10, EDANS/DABCYL FRET peptide cleavage, 3 h | inhibition, % at 7 µM | 370,000 tested, 0.62% active | AID 720582, 2013;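 active means inhibition above a per-campaign cutoff equal to the mean of compounds falling between control-based bounds plus 3 SD, cut at about 20% in these data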;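 further: 0% = DMSO wells while the 100% control is not disclosed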
GC-B act: human GC-B receptor activators, primary screen, HEK293 GC-B cells, cGMP TR-FRET, EC30 CNP. 0% at EC30 CNP, 100% saturating CNP. activation, % at 10 µM. Atrial natriuretic peptide receptor 2 (Homo sapiens), P20594. AID 1920062, 2024. 370,000 tested, 0.11% active;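 active means activation at 10 µM reaching about 35% in either raw or pattern-adjusted values, limit read from the data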
NPR1 activator: GC-A stimulated cGMP production enhancers – HEK293 GC-A cells, cGMP TR-FRET, EC30 ANP, primary screen | activation, % at 10 µM | 370,000 tested, 0.14% active | 0% at EC30 ANP, 100% saturating ANP; in the data active means activation above about 40%
KLK7 act conf: proKLK7 zymogen activators, confirmation, biochemical, fluorescence intensity, triplicate; 3,200 tested, 68% active; shares compounds with proKLK7 act; activation, % at 7 µM; purified proKLK7, EDANS-DABCYL substrate fluorescence; scaled: vehicle 0, mature enzyme 100;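 active means activation, as change over the incubation, above the mean of all tested compounds plus 3 SD, cut at about 13% in these data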
EDANS-DABCYL int: EDANS-DABCYL substrate optical interference, artefact control for kallikrein-7 zymogen activator project, biochemical, fluorescence intensity, high throughput | AID 686952, 2013 | activation, % at 7 µM | shares compounds with proKLK7 act | 3,200 tested, 80% active | no enzyme, 4 h; solvent 0%, active enzyme control 100%;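 active means activation above the all-compound mean plus 3 SD, ignoring values outside control-based bounds, cut at about 4.8% in these data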;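 further: value is the 4 h activation minus the activation read at time zero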
EDANS interf: optically interferes with EDANS-DABCYL fluorescence, kallikrein-7 activator counter-screen | EDANS-DABCYL peptide fluorescence interference, no enzyme | EC50, µM | shares compounds with proKLK7 act | 250 tested, 20% active | AID 720493;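 active means compounds that raise the fluorescence signal in this interference counterscreen, with EC50 at or below 10 µM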;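 further: intact quenched peptide substrate alone read at 355 nm excitation and 520 nm emission; signal is fluorescence gain from T0 to T4 after four hours at room temperature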
Numbers without * were called inactive; i = inactive; nt = not tested or not shown. Only some compounds are listed: those with a hit (about 2.2% of all), similar ones and a draw of the others.

SMILES	ADAM17 inh	proKLK7 act	ADAM10 inh	GC-B act	NPR1 activator	KLK7 act conf	EDANS-DABCYL int	others
Cc1ccc2ccccc2[n+]1CCCS(=O)(=O)[O-]	-11	0	-22	5	-1	nt	nt
CCCC#Cc1ccc(CC[C@H]2O[C@H]3CC[C@H](CO)O[C@H]3C[C@H]2NC(=O)CN2CCOCC2)cc1	1	0	3	0	5	nt	nt
Cc1nn(C)c(C)c1CN(C)C(=O)c1cc2nc(-c3ccco3)cc(C(F)(F)F)n2n1	-56	5	-181	8	0	nt	nt
N=c1c(C(=O)NCCc2ccccc2)cc2c(=O)n3ccccc3nc2n1CC1CCCO1 (configuration not stated)	i	99*	i	0	13	9	7.7*
COc1cccc(-c2cc(=O)c3cc(NC(C)=O)ccc3[nH]2)c1	-373	25*	i	4	2	32*	32*
CC(=O)Nc1c2c(nn1-c1ccccc1C)CS(=O)(=O)C2	4	0	3	4	3	nt	nt
COc1ccc(-c2cc(=Nc3c(C)n(C)n(-c4ccccc4)c3=O)c3ccccc3o2)cc1	i	40*	i	1	7	43*	53*
COC(=O)C1CN(CCc2ccccc2)CCS(=O)(=O)N1Cc1ccc(C)cc1 (configuration not stated)	0	0	3	-4	-3	nt	nt
O=C(c1ccc(Cl)c(S(=O)(=O)N2CCCCC2)c1)N1CCCCC1	-1	0	-17	0	2	nt	nt
COc1cc(/C=C2/NC(=O)N(CC(=O)Nc3cccc(C)c3)C2=O)ccc1OCC(N)=O	-9	146*	-26	6	1	50*	54*
O=C(NN=Cc1ccccc1C(F)(F)F)c1cc(-c2ccc(Cl)cc2)n[nH]1	-3	0	-11	9	2	nt	nt
Cc1cccc(Cn2cc(COC(=O)Nc3ccc(F)cc3)nn2)c1	4	0	7	3	0	nt	nt
CC(C)CNC(=O)CN1c2cccc3cccc(c23)S1(=O)=O	-73	8	-218	0	2	nt	nt
O=C(Nc1ccc(Cl)cc1)N1CCN(Cc2nc3ccccc3c(=O)[nH]2)CC1	3	0	1	-10	-6	nt	nt
COc1ccc(OC)c(/C=N/NC(=O)CC(=O)NCc2ccccc2)c1	-209	10	i	6	1	nt	nt
C#CCNC(=O)C[C@H]1C[C@@]2(C(=O)OC)C(=C[C@H](C(C)C)O[C@@H]2C2CC2)N(CCCCCCCC)C1=O	0	0	7	-9	1	nt	nt
COC(=O)C1=CNC=C(C(=O)OC)C1c1ccc(C(=O)OC)cc1	-432	13*	i	-12	-26	19*	14*	EDANS interf=>70
N=c1c(C(=O)NCC2CCCO2)cc2c(=O)n3ccccc3nc2n1C1CCCC1 (configuration not stated)	i	106*	i	-6	10	42*	30*	EDANS interf=>69
CCOC(=O)CSc1nc(C)cc(C)c1C#N	-14	30*	-34	1	-4	56*	54*
COc1ccc(OC)c(/C=N/NC(=O)C(=O)N2CCCC2)c1	-6	59*	-19	-5	-5	48*	46*
CC(C)C1NC2(C(=O)c3ccccc3C2=O)C2C(=O)N(c3ccc(F)cc3)C(=O)C12 (configuration not stated)	-43	20*	-104	-4	6	1	-1
CCN(CC)C(=O)c1cc2c(=O)n3ccccc3nc2s1	i	64*	i	8	12	64*	82*
COc1cc2c(cc1NC(=O)CSc1nnc(-c3ccccc3F)n1-c1ccc(C)cc1)oc1ccccc12	2	0	-13	-8	0	nt	nt
CCc1ccc(CCNC(=O)OC2CC3CC2[C@H]2CCCCN2[C@H]3C)cc1 (some centres not stated)	-1	0	-6	1	-2	nt	nt
Cc1cc(C)cc(Oc2coc3c(CN(C)C)c(O)ccc3c2=O)c1	i	71*	i	-1	4	69*	80*
SMILES	ADAM17 inh	proKLK7 act	ADAM10 inh	GC-B act	NPR1 activator	KLK7 act conf	EDANS-DABCYL int	others
O=C(NCCCN1CCOCC1)c1cc2nc(-c3ccco3)cc(C(F)(F)F)n2n1	-136	15*	-380	7	2	14*	11*	EDANS interf=>70
CCOc1ccc(C(=O)Nc2ccc3nc(N4CCN(CC)CC4)cc(C)c3c2)cc1	-3	38*	2	-5	-4	217*	192*
CCCCN(C)S(=O)(=O)c1ccc2[nH]c(=O)oc2c1	2	0	1	-7	3	nt	nt
CC(=O)Nc1ccc(NS(=O)(=O)c2cccc3ccccc23)cc1	-1	0	0	-1	-2	nt	nt
O=C(OCC(=O)N1CCN(C(=O)COC(=O)c2ccccc2NCCO)CC1)c1ccccc1NCCO	i	57*	i	1	-2	-30	-31
COc1ccc(-n2c(Cc3cccs3)nnc2SCC(=O)Nc2cccc3ccccc23)cc1	4	0	10	-11	-14	nt	nt
COc1ccc(Oc2coc3c(CN(C)C)c(O)ccc3c2=O)cc1	-92	7	-392	4	-1	nt	nt
CN(C)Cc1c(O)ccc2cc(-c3nc4ccccc4n3C)c(=O)oc12	i	78*	i	3	15	67*	77*
COc1cc2c(cc1OC)CN(CCC(=O)c1ccc(Br)cc1)CC2	-22	14*	-56	-11	42*	7	7.8*
N#Cc1c(N)n(CCOC(=O)c2cccc([N+](=O)[O-])c2)c2nc3ccccc3nc12	-51	83*	-181	-11	-7	91*	88*

Screening results deposited in PubChem BioAssay by several laboratories.
